Only some compounds are listed: those with a hit (about 7.5% of all), similar ones and a draw of the others.
Rab9 prom act – activates the Rab9 promoter | Huh7 Rab9 promoter-luciferase reporter, luminescence, 24 h | Potency, µM (series often up to 9.22 µM), inactives show at the top dose activation, negative = inhibition, usual class: activators | 2.8% of 320,000 active | AID 485297; further: % of control where 0% means no effect; nearly all actives have a fitted effect of over 60% in size
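Luminescence read-out: Huh7 cells stably expressing Rab9-luciferase, treated 24 h with compound at 37 °C, then lysed with luciferase reagent for 10 min at ambient before reading.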
FLuc modulator – inhibits or activates purified firefly luciferase, miR-21 counter-screen | P08659 | purified FLuc, Km substrates, luminescence inhibition | Potency, µM (series often up to 57.5 µM), for inactives: top-dose activity change, negative = inhibition, most hits filed as inhibitors | 6.9% of 360,000 active;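 further: plate controls were vehicle for no effect and reference inhibitor for full effect; nearly all actives have a fitted effect of over 55% in size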
Target sequence (P08659 whole entry, looked up): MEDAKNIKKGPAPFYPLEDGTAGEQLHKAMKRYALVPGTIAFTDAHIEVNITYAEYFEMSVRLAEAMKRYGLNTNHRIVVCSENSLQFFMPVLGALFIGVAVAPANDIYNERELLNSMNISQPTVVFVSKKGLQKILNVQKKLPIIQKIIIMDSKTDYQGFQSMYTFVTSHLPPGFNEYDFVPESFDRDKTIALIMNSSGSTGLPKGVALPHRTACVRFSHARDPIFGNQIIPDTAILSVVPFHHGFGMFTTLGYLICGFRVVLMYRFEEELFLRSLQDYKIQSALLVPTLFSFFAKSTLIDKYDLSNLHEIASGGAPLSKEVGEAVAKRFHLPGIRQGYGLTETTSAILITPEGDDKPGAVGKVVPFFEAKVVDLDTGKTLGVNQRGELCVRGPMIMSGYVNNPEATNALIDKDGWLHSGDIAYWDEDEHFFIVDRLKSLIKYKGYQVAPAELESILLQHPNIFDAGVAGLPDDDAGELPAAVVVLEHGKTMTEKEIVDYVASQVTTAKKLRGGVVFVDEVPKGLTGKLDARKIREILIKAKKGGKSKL
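Biochemical qHTS of compounds, final roughly 60 µM downward over six points, against 10 nM purified firefly luciferase using Km concentrations of substrates (10 uM D-luciferin, 10 uM ATP) in Tris acetate pH 7.5 buffer; luminescence output.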
ELG1 genotoxic – genotoxicity induction in ELG1-luciferase HEK293T cells. HEK293T ELG1-luciferase reporter, luminescence, 16 h. 1.3% of 330,000 active. Potency, µM (doses to about 46 µM), inactives show top-dose activity change, positive = activation, usual class: activators; further: % of control where 0% means no effect; nearly all actives have a fitted effect of over 60% in size
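DMSO vehicle served as control against compound-treated ELG1-luciferase HEK293T cells; exposure lasted 16 hr at 37 °C and 5% CO2, followed by ONE-Glo luminescence detection after 30 min.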
SMN2 splice up – SMN2 splice variant enhancement; HEK293 SMN2-luciferase splicing reporter, luminescence, 30-36 h; 2.8% of 210,000 active; Potency, µM (top dose mostly 46.1 µM), without a hit: at the top dose activity change, positive = activation, usual class: activators; further: % of control where 0% means no effect; nearly all actives have a fitted effect of over 55% in size
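qHTS luciferase splicing reporter: luminescence rises when SMN2 exon 7 is included in transfected HEK293 cells. Compound exposure lasted 30-36 h at 37C, with 4.5 mM final sodium butyrate as control, followed by a ONE-Glo read.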
NPC1 promoter act – activates the NPC1 promoter; 2.4% of 320,000 active; Potency, µM (series often up to 9.22 µM), inactives show top-dose activation, hits mostly activators; AID 485313; Huh7 NPC1 promoter luciferase reporter, 24 h; further: % of control where 0% means no effect; nearly all actives have a fitted effect of over 60% in size
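In 1536-well qHTS, Huh7 cells harboring an NPC1 promoter–luciferase construct received compound for 24 h; activation was quantified by luminescence following luciferase reagent addition.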
Active calls of the source: *; ? = inconclusive; / = not tested or not shown; [ ] = another dose, or the depositor's remark. The call rests on the fitted dose curve; in most records, active means well fitted curve in the direction sought with a large enough effect; inconclusive means small, poorly fitted or top-dose-only effect, or another doubt; inactive means no such curve, though single readings can be large; an effect the other way counts as inactive or inconclusive. Potency means the concentration at half of the fitted maximal effect.

SMILES | Rab9 prom act | FLuc modulator | ELG1 genotoxic | SMN2 splice up | NPC1 promoter act
O=C(O)c1ccc(-c2nc(-c3ccccc3Cl)cs2)cc1 | ? | 17µM* | ? | 18µM* | ?
O=C(O)c1cc(N/N=C/c2cccc3ccccc23)ccc1Cl | 1.4µM* | 7.6µM* | ? | / | 0.79µM*
Cc1ccc(C(=O)Nc2ccc(NC(=O)c3ccco3)c(C)c2)cc1 | 30% | 5.4µM* | ? | / | 21%
O=C(Nc1ccccc1)N1CCN(S(=O)(=O)c2ccccc2)CC1 | -2% | 4% | 0% | -1% | 1%
CC1=C(C(=O)Nc2ccccc2)C(c2cccc(O)c2)n2nc(-c3ccccc3Cl)nc2N1 (stereo not given) | / | -20% | / | 16% | /
O=C(c1cc(-c2ccc(F)cc2)on1)N1CCCc2ccccc21 | ? | 11µM* | ? | ? | 22%
CCC(C)NC(=O)c1cc2n(n1)CCCN(Cc1ccc(C)cc1)C2=O (stereo not given) | / | -5% | / | / | /
Cc1c(Cl)cccc1-n1ncc(C(=O)N2CCc3ccccc3C2)c1C1CCN(C(=O)OC(C)(C)C)CC1 | / | 4% | / | / | /
CCCC(=O)Nc1nnc(S(=O)(=O)N(C)c2ccccc2)s1 | / | 0.85µM* | / | / | /
COc1cc(C(=O)NCCc2sc(-c3ccc(C)cc3)nc2C)cc(OC)c1OC | / | -17% | / | / | /
CN(C(=O)CSc1nnc(-c2c[nH]c3ccccc23)n1C1CC1)C1CCS(=O)(=O)C1 (stereo not given) | -3% | -2% | 2% | / | 0%
CC1CCc2sc(C(=O)N3CCC(C(N)=O)CC3)cc2C1 (stereo not given) | 0.5µM* | 17µM* | ? | / | 0.4µM*
COc1cccc(C(=O)/C=C/Nc2ccc(S(=O)(=O)Nc3cccc(C(C)=O)c3)cc2)c1 | -4% | -1% | -18% | -45% | -9%
Cc1ccc(NC(=O)c2sccc2C)cc1S(=O)(=O)N(C)C | 1% | 19µM* | 5% | 20% | 10%
Cc1ccc(-c2cnn(-c3cccc(C(F)(F)F)c3)c2N)cc1 | 4µM* | 7.6µM* | ? | 27% | ?
CCN=c1scc(C)n1/N=C/c1cc(Br)c(O)c(OC)c1 | 1% | ? | 6% | ? | 0%
COc1ccc(/C=C2\Oc3cc(OCC(=O)N4CCC(C(=O)O)CC4)ccc3C2=O)c(OC)c1 | -7% | 6.7µM* | 1% | / | 0%
O=C(Cc1cccc(NC(=O)C2CCCN(C(=O)C3CCCCC3)C2)c1)Nc1cccc(C(=O)N2CCCC2)c1 (stereo not given) | -2% | -2% | 1% | / | -1%
COC(=O)c1ccccc1NC(=O)C1(c2cccs2)CCOCC1 | / | 3% | / | / | /
Cc1noc(C)c1COc1ccccc1C(=O)N1CCN(S(=O)(=O)c2ccccc2F)CC1 | -5% | 4% | 23µM* | / | 1%
COc1ccc(C2=NNC(c3cccs3)=Nc3ccc(OC)cc32)cc1 | 10% | 15µM* | -4% | 15% | 0%
O=C(Nc1ccc(F)cc1)c1ccc2nsnc2c1 | ? | 13µM* | 9% | / | ?
O=C1C2C(C(=O)N1/N=C/c1cc([N+](=O)[O-])ccc1O)C1C=CC2C12CC2 (stereo not given) | 5% | -16% | -2% | 1% | -1%
COC(=O)[C@H](CC(C)C)NC(=O)Cn1cnc2c(NCc3ccccc3)ncnc21 | / | / | 7% | / | /
O=C(NCc1ccccc1)c1ccc(CSc2nc3cccnc3n2Cc2ccccc2F)cc1 | / | -14% | / | / | /
SMILES | Rab9 prom act | FLuc modulator | ELG1 genotoxic | SMN2 splice up | NPC1 promoter act
O=C(CSc1ccccn1)Nc1ccc2c(c1)OCCO2 | 2.5µM* | 8.5µM* | ? | / | 4µM*
CCc1ccc(Oc2nc3c(C)cccn3c(=O)c2/C=C(\C#N)c2nc3ccccc3s2)cc1 | / | -4% | / | 11% | /
COC(=O)c1ccc(Cn2nc(-c3cc(C)ccc3C)ccc2=O)cc1 | -8% | 2% | -1% | / | -7%
CC1CCN(C(=O)COC(=O)c2cccc(S(=O)(=O)N(C)c3ccccc3)c2)CC1 | 4% | 11µM* | -1% | / | -1%
COc1ccc(S(=O)(=O)N2CCC(C(=O)NCc3cccnc3)CC2)cc1Cl | 4% | 2% | 2% | / | -5%
O=[N+]([O-])c1ccccc1S(=O)(=O)Nc1cccc(-c2ccc(N3CCOCC3)nn2)c1 | ? | 2.7µM* | ? | / | 25%
COC(=O)[C@@]1(Cc2ccccc2)[C@H]2c3cc(C(=O)N4CCCC4)n(Cc4ccc(C(F)(F)F)nc4)c3C[C@H]2CN1C(=O)c1ccccc1 | / | / | / | -6% | /
COc1ccc2c(c1)c(=O)oc1c(C)c(OCc3cc(C(=O)O)oc3C)ccc12 | 12% | 11µM* | ? | 1% | -1%
O=c1cc(-c2cc3ccccc3oc2=O)c2ccc(O)cc2o1 | / | / | / | -2% | /
O=C(NC1CC1)c1cccc(Nc2ccc(-c3ccc4c(c3)OCCO4)nn2)c1 | 2µM* | 0.6µM* | ? | ? | ?
O=Cc1cccn1-c1ccccc1 | -2% | -2% | 1% | / | -3%
COc1cccc(/C=C2/SC(=S)N(CCCC(=O)Nc3ccc(O)cc3)C2=O)c1 | -38% | ? | -15% | / | -19%
CC(C)Oc1ccc(C(=O)Nc2ccc(N(C)C)cc2)cc1 | 18% | 3.4µM* | 4.1µM* | / | 19%
Cc1ccc(C(=O)CC2(O)C(=O)N(CCc3ccccc3)c3ccc(Cl)cc32)cc1 (stereo not given) | / | -9% | / | -42% | /
O=C(Nc1ccccc1O)c1csc2c1CCCC2 | ? | 9.5µM* | ? | 16µM* | ?
COC(=O)c1ccc(NC(=O)c2ccccc2NS(C)(=O)=O)cc1 | 1% | 12µM* | -4% | 6% | 0%
COc1ccc(S(=O)(=O)N2CCC(N3CCN(Cc4ccccc4)C(=O)C3=O)CC2)cc1 | / | 1% | / | / | /
Nc1nn(-c2ccccc2)c(N)c1N=Nc1cccc(F)c1 | ? | 4.3µM* | 6.5µM* | / | ?
CCNC(=S)NNC(=O)c1cc(-c2cccnc2)nc2ccccc12 | 3% | 9.5µM* | 3% | 13% | -3%
CC1CCCCC12NC(=O)N(CC(=O)N1CCc3ccccc3C1)C2=O (stereo not given) | -2% | 3% | -2% | / | 1%
CCc1ccc(Nc2n[n+](-c3ccccc3)c(/C=C/c3ccccc3)s2)cc1 | -2% | 12µM* | -7% | / | 1%
CCOc1ccc(NC(=O)c2cc(=O)c3ccc(C)c(C)c3o2)cc1 | / | -1% | / | 9% | /
Clc1ccc(-c2nc(-c3cc4cc(Cl)ccc4o3)cs2)cc1 | -7% | -2% | 0% | / | 14%
COc1ccc(-c2cn3nc(SCC(=O)NC4CCCCC4)ccc3n2)cc1 | 0.71µM* | 0.34µM* | ? | / | 0.56µM*
COc1ccccc1Nc1nc(N)nc(CN2CC(C)CC(C)C2)n1 (stereo not given) | -5% | -1% | 19% | -7% | 0%
